Results on 14 compounds are retold here after publication PMC5540273 (PLoS ONE, 2017).

Test systems include PRKCQ; PRKD1; PRKD2; PRKD3; PRKG1; PRKG2; PRKX; PRP4; QSK; RAF1; RET; RIOK1; RIOK2; RIOK3; RIPK1; RIPK2; RIPK4; RIPK5.
What all share (conditions): concentration: 1 μM, replicates: in singlicate; n = 1
The test system of a further assay is T1, PRKR.
T1 construct: gene EIF2AK2

A further assay deals with T2, PYK2.
T2 construct: gene PTK2B

Molecules are shown by their SMILES.
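Also: KINOMEscan kinase panel screen.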

`CN(C)CCN(C)C(=O)c1cc(-c2ccncc2)c(-c2ccc(Cl)c(O)c2)o1.Cl.Cl` [SB-710397]: the “%Inh” value is listed as 3% in the assay on PRKCQ; 0% in the assay with PRKD1; 57% in the assay with PRKD2; 12% in the assay on PRKD3; 0% in the assay on PRKG1; 0% in the assay on PRKG2. Besides, the “%Inh” value was determined as 0% with PRKR; 0% in the assay on PRKX; 60% in the assay on PRP4; 12% with PYK2; 0% in the assay on QSK; 87% in the assay with RAF1. The “%Inh” value in the assay with RET came out at 24%; with RIOK1, 37%; with RIOK2, 0%; in the assay on RIOK3, 0%; in the assay with RIPK1, 0%; in the assay on RIPK2, 59%. For the same compound, the “%Inh” value in the assay on RIPK4 came to 14%; in the assay on RIPK5, 0%.

On to `Fc1cccc(COc2nnc(-c3ccc4c(c3)CCO4)o2)c1`, for which the “%Inh” value in the assay with PRKCQ amounted to 22%; in the assay on PRKD1, 0%; in the assay with PRKD2 it was 1%; in the assay on PRKD3, 0%; in the assay on PRKG1 it was 0%; in the assay with PRKG2 it was 0%. The “%Inh” value in the assay with PRKR was found to be 0%; in the assay on PRKX it was 0%; in the assay on PRP4 it was 8%; in the assay with PYK2, 10%; in the assay on QSK, 7%; in the assay with RAF1 it was 4%. Moreover, the “%Inh” value with RET is on record as 5%; in the assay with RIOK1 it was 9%; in the assay with RIOK2, 0%; in the assay with RIOK3 it was 0%; with RIPK1, 0%; in the assay with RIPK2, 0%. Besides, the figures for the “%Inh” value with RIPK4 and in the assay on RIPK5 were 0% and 15%, respectively.

Regarding `COc1cccc(NC(=O)NC2CCN(c3ccnc(Nc4ccc(F)cc4)n3)C2)c1` (stereo not shown) [GSK1379721], the “%Inh” value in the assay on PRKCQ was 3%; in the assay with PRKD1, 0%; with PRKD2, 0%; with PRKD3 it was 19%; in the assay on PRKG1 it was 0%; in the assay with PRKG2 it was 0%. Also, the “%Inh” value with PRKR was 1%; with PRKX, 21%; in the assay with PRP4 it was 47%; with PYK2, 0%; in the assay with QSK it was 3%; in the assay with RAF1, 3%. For the same compound, the “%Inh” value in the assay with RET is listed as 0%; with RIOK1, 16%; in the assay on RIOK2 it was 0%; in the assay with RIOK3, 13%; in the assay on RIPK1, 29%; in the assay with RIPK2, 2%. The “%Inh” value is on record as 17% with RIPK4 and 18% in the assay with RIPK5.

As for `COC(=O)c1c(-c2ccccc2)c2cc(C(=O)O)ccc2c(=O)n1Cc1ccccc1`, the “%Inh” value with PRKCQ came to 22%; in the assay on PRKD1 it was 14%; in the assay on PRKD2, 0%; with PRKD3, 3%; in the assay with PRKG1, 8%; with PRKG2, 0%. For the same compound, the “%Inh” value with PRKR came out at 3%; in the assay on PRKX it was 0%; with PRP4 it was 9%; in the assay with PYK2, 0%; in the assay with QSK, 0%; in the assay on RAF1, 81%. Further, the “%Inh” value in the assay with RET was found to be 21%; in the assay on RIOK1, 0%; in the assay on RIOK2, 26%; in the assay with RIOK3, 11%; in the assay on RIPK1, 0%; with RIPK2, 0%. For the same compound, the “%Inh” value in the assay with RIPK4 and in the assay on RIPK5 was 0% in each case.

As for `CC(C)(C)c1ccc(C(=O)Nc2cn3cc(-c4cccnc4)ccc3n2)cc1`, the “%Inh” value with PRKCQ is on record as 22%; in the assay on PRKD1 it was 21%; with PRKD2 it was 14%; with PRKD3, 5%; in the assay on PRKG1, 7%; in the assay on PRKG2, 26%. Also, the “%Inh” value in the assay with PRKR turned out to be 0%; with PRKX, 10%; in the assay with PRP4, 22%; with PYK2, 7%; in the assay with QSK it was 0%; in the assay with RAF1, 0%. The “%Inh” value is recorded as 14% with RET; 34% in the assay on RIOK1; 33% in the assay on RIOK2; 9% in the assay on RIOK3; 27% with RIPK1; 26% with RIPK2. The figures for the “%Inh” value in the assay on RIPK4 and in the assay on RIPK5 were 0% and 17%, respectively.

In the case of `CCCc1ccc(S(=O)(=O)NC2CCN(c3ccnc(Nc4ccc(F)cc4)n3)C2)cc1` (stereo not shown) [GSK1379715], the “%Inh” value was found to be 27% in the assay with PRKCQ; 1% in the assay with PRKD1; 0% in the assay with PRKD2; 0% in the assay with PRKD3; 0% in the assay with PRKG1; 0% with PRKG2. Further, the “%Inh” value with PRKR is listed as 0%; with PRKX it was 1%; in the assay with PRP4 it was 20%; in the assay on PYK2, 0%; in the assay on QSK, 0%; in the assay on RAF1 it was 15%. The “%Inh” value with RET came to 16%; with RIOK1, 3%; in the assay on RIOK2, 0%; with RIOK3 it was 0%; in the assay with RIPK1 it was 0%; in the assay on RIPK2, 0%. The “%Inh” value came to 10% in the assay on RIPK4 and 0% with RIPK5.

Regarding `Cn1ccc2ncnc(Oc3cccc(C(=O)Nc4ccccc4)c3)c21`, the “%Inh” value in the assay on PRKCQ was determined as 0%; in the assay with PRKD1, 0%; with PRKD2, 9%; in the assay on PRKD3, 0%; with PRKG1, 3%; with PRKG2, 0%. Also, the “%Inh” value with PRKR amounted to 0%; with PRKX, 0%; in the assay with PRP4, 5%; in the assay with PYK2 it was 0%; in the assay on QSK it was 0%; in the assay on RAF1 it was 5%. For the same compound, the “%Inh” value was 14% in the assay with RET; 38% in the assay with RIOK1; 0% with RIOK2; 23% in the assay on RIOK3; 0% in the assay with RIPK1; 15% in the assay with RIPK2. The “%Inh” value in the assay on RIPK4 is given as 18%; in the assay with RIPK5, 0%.

For the compound `CCn1c(-c2ccccn2)nc2cnccc21` [SB-736398], the “%Inh” value was determined as 14% in the assay on PRKCQ; 0% in the assay on PRKD1; 0% with PRKD2; 1% with PRKD3; 0% with PRKG1; 3% in the assay on PRKG2. In addition, the “%Inh” value in the assay on PRKR is on record as 0%; with PRKX it was 100%; in the assay on PRP4, 46%; in the assay with PYK2, 9%; in the assay with QSK it was 0%; in the assay with RAF1, 18%. In addition, the “%Inh” value with RET is given as 24%; in the assay with RIOK1, 4%; in the assay with RIOK2, 0%; with RIOK3, 0%; in the assay on RIPK1, 0%; in the assay on RIPK2 it was 0%. In addition, the entries for the “%Inh” value with RIPK4 and with RIPK5 were 15% and 0%, respectively.

On to `COc1cc2nccc(Nc3ccc(NC(=O)c4ccc(C)cc4)c(O)c3)c2cc1OC.Cl` [GW440132], for which the “%Inh” value in the assay on PRKCQ is 16%; with PRKD1, 0%; in the assay with PRKD2, 0%; with PRKD3, 0%; with PRKG1, 0%; in the assay on PRKG2, 0%. Further, the “%Inh” value with PRKR is 0%; in the assay on PRKX it was 18%; in the assay with PRP4 it was 2%; with PYK2 it was 12%; in the assay on QSK, 2%; in the assay on RAF1, 5%. Also, the “%Inh” value with RET amounted to 49%; with RIOK1, 46%; in the assay with RIOK2 it was 13%; in the assay with RIOK3 it was 0%; with RIPK1 it was 4%; in the assay on RIPK2, 17%. Further, the “%Inh” value in the assay on RIPK4 and in the assay on RIPK5 was 0% in each case.

`COc1ccc(CNC(=O)NC2CCN(c3ccnc(Nc4cc(OC)c(OC)c(OC)c4)n3)C2)cc1` (stereo not shown) [GSK1379748]: the “%Inh” value was determined as 0% in the assay on PRKCQ; 0% in the assay with PRKD1; 0% with PRKD2; 0% in the assay on PRKD3; 0% in the assay on PRKG1; 11% in the assay on PRKG2. Also, the “%Inh” value with PRKR was 14%; with PRKX, 17%; in the assay on PRP4, 43%; in the assay with PYK2 it was 0%; in the assay with QSK, 0%; with RAF1, 0%. The “%Inh” value in the assay on RET was determined as 0%; in the assay on RIOK1 it was 35%; in the assay with RIOK2, 0%; in the assay on RIOK3, 32%; in the assay on RIPK1, 17%; in the assay with RIPK2, 16%. Besides, the entries for the “%Inh” value in the assay on RIPK4 and in the assay on RIPK5 were 28% and 48%, respectively.

Take `Cc1cc(NCC(c2ccccc2)c2ccccc2)nc(NCc2ccc(C(F)(F)F)cc2)n1` [GW497681]: the “%Inh” value in the assay on PRKCQ is 0%; in the assay on PRKD1, 0%; with PRKD2, 6%; in the assay on PRKD3, 0%; with PRKG1, 0%; in the assay on PRKG2, 0%. Further, the “%Inh” value with PRKR amounted to 0%; with PRKX it was 6%; in the assay with PRP4, 29%; in the assay with PYK2, 6%; in the assay with QSK it was 0%; in the assay with RAF1 it was 18%. Moreover, the “%Inh” value amounted to 0% in the assay on RET; 22% with RIOK1; 0% with RIOK2; 9% in the assay on RIOK3; 0% in the assay with RIPK1; 9% in the assay on RIPK2. Further, the “%Inh” value with RIPK4 and in the assay with RIPK5 was 0% throughout.

Turning to `Cl.O=C(Nc1cccc(-c2nn3ncccc3c2-c2ccnc(Nc3cccnc3)n2)c1)c1c(F)cccc1F` [GSK312879], the “%Inh” value in the assay on PRKCQ is given as 25%; in the assay with PRKD1, 0%; in the assay on PRKD2, 0%; in the assay on PRKD3 it was 25%; in the assay with PRKG1, 16%; with PRKG2 it was 0%. Further, the “%Inh” value in the assay on PRKR was found to be 0%; in the assay with PRKX, 3%; with PRP4, 11%; in the assay on PYK2, 0%; in the assay on QSK, 0%; with RAF1 it was 87%. In addition, the “%Inh” value in the assay with RET worked out at 31%; in the assay on RIOK1, 31%; with RIOK2, 11%; in the assay on RIOK3, 0%; in the assay on RIPK1, 0%; with RIPK2, 18%. The “%Inh” value was 15% with RIPK4 and 0% in the assay with RIPK5.

In the case of `CC(C)(C)c1ccc(C(=O)Nc2cn3cc(Cl)ccc3n2)cc1`, the “%Inh” value with PRKCQ was found to be 18%; in the assay on PRKD1, 0%; in the assay on PRKD2, 0%; in the assay on PRKD3, 0%; in the assay on PRKG1 it was 0%; in the assay on PRKG2 it was 0%. The “%Inh” value is given as 0% with PRKR; 0% with PRKX; 0% in the assay with PRP4; 96.6% with PYK2; 3% in the assay with QSK; 0% with RAF1. The “%Inh” value was determined as 0% in the assay on RET; 25% in the assay on RIOK1; 0% in the assay with RIOK2; 0% with RIOK3; 0% with RIPK1; 5% in the assay with RIPK2. The “%Inh” value with RIPK4 and with RIPK5 was 0% throughout.

As to `Cc1cccc(-c2nc(C)cc(Nc3ccncc3)n2)n1` [GSK257997], the “%Inh” value is 0% in the assay with PRKCQ; 78% in the assay on PRKD1; 80% with PRKD2; 85% with PRKD3; 0% with PRKG1; 6% with PRKG2. Moreover, the “%Inh” value is listed as 0% with PRKR; 1% in the assay with PRKX; 13% with PRP4; 0% in the assay on PYK2; 0% in the assay on QSK; 100% in the assay on RAF1. The “%Inh” value with RET amounted to 18%; with RIOK1, 20%; in the assay with RIOK2 it was 16%; in the assay on RIOK3 it was 14%; in the assay on RIPK1, 8%; in the assay on RIPK2, 19%. Moreover, the “%Inh” value in the assay on RIPK4 was 7%; in the assay with RIPK5, 0%.
